Screening results: PubChem BioAssay, several laboratories
SMARCA2 act = SMARCA2 function activation, primary screen. 1% of 370,000 active. MG213 cells, MMTV-luciferase reporter, dexamethasone, overnight. activation, % at 9.1 µM. AID 652017; in the data active = activation above about 7.8%;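 also: 0% = vehicle wells and 100% = reference activator wells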
AI-2 QS modul = Vibrio harveyi AI-2 quorum sensing modulation. 0.4% of 300,000 active. Vibrio harveyi JMH597 AI-2 luminescence/OD600 ratio, 9 h; active compounds read low; strain lacks LuxN and CqsS sensors; 0 = neutral-control median. activity change, % at 7.5 µM; in the data active = activity change below about -75%, passing the limit was not always enough; inconclusive = no clear call, values can overlap the other calls;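 also: luminescence divided by OD600 gain over 9 h not by final OD600 alone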
HSF1 inh = HSF1 inhibition; NIH3T3-HGL HSE-luciferase, MG132-induced, luminescence 8 h; active compounds read low; activity change, negative = inhibition, % at 7.5 µM (by protocol); 0.77% of 300,000 active;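 active = more than half of replicate wells show activity change below -50%, luminescence cut by over half; inconclusive = some wells, but at most half, below -50%; inactive = no replicate well below -50%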;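 also: luciferase reports HSF-1 transcriptional activity via heat shock element; 0% = median of DMSO wells and -100% = zero luminescence signal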
HSP90 inh = inhibitors of HSP90 luciferase refolding in rabbit reticulocyte lysate; luciferase refolding luminescence, 3 h; inhibition, % at 5.6 µM; AID 1789; 0.91% of 290,000 active;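 active = inhibition above the screen-wide mean plus 3 SD, computed separately per campaign, cut at about 16% in these data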;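 also: 0% = DMSO wells and 100% = 60 µM geldanamycin wells; inhibitors lower the luminescence because luciferase stays unfolded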
PG9 Ab binder = PG9 antibody binding by small molecule | 0.43% of 360,000 active | inhibition, % at 6.7 µM | TR-FRET gp120-PG9 antibody binding | AID 624416; in the data active = inhibition above about 8.5%
GAA850 FXN act = frataxin GAA850 promoter activation | activation, % at 6 µM | 0.56% of 360,000 active | HEK293 lucGAA850 FXN promoter luciferase reporter, 24 h; percent of 10 µM SAHA response | AID 540364;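 active = activation above the average of all compounds screened plus 3 SD, cutoff fixed separately per campaign, cut at about 7.5% in these data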;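 also: 0% = DMSO wells and 100% = 10 µM SAHA wells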
* = called active by the depositor; ? = inconclusive; · = no result shown. In the library only some 3.4% were active in any assay of this set; here they are far more common.

SMILES	SMARCA2 act	AI-2 QS modul	HSF1 inh	HSP90 inh	PG9 Ab binder	GAA850 FXN act
NC1=C(Br)C(=O)c2ccccc2C1=O	-3	-90*	7	9	-8	2
COc1ccc(-n2c(SCC(=O)Nc3ccc(Oc4ccccc4)cc3)nnc2-c2ccc(C)cc2)cc1	-3	·	·	·	·	·
COc1ccc(CN2CCN(S(=O)(=O)c3ccccc3)CC2)cc1Br	1	33	-61*	-1	-2	4
COC(=O)[C@]12C[C@H](CC(=O)N3CCN(C(=O)C4CC4)CC3)C(=O)N(Cc3cccc4ccccc34)C1=C[C@H](C(C)C)O[C@@H]2C1CC1	-2	·	·	·	·	·
Cn1cc(Cl)c(C(=O)Nc2nc3ccccc3s2)n1	7.9*	27	13	9	-1	0
O=C(NCc1ccc2c(c1)OCO2)Nc1ccc(Cl)cc1	2	-61	14	0	-2	2
O=C(Nc1ccc(Nc2ccccc2)cc1)c1ccc(F)cc1	2	-88*	3	0	-4	2
CN(C)CCN(C(=O)c1ccc(S(=O)(=O)N(C)c2ccccc2)cc1)c1nc2ccc(Cl)cc2s1	14*	9	5	-5	0	2
COc1ccc(-n2ncc3c(N4CCC(C)CC4)ncnc32)cc1	1	6	-16	29*	1	2
COc1cc(/C=N/n2cnnc2)ccc1OCc1ccc(C)cc1	1	15	22	5	0	6
COc1ccc(-n2c(N)c(C(=O)NCc3ccco3)c3nc4ccccc4nc32)cc1OC	8.4*	10	1	2	-2	3
Cc1ccc(N=c2c([N+](=O)[O-])nn(-c3ccc4c(c3)OCCO4)n2O)cc1F	-9	11	-79*	2	-2	-11
COc1ccc(CCN2CCC(CN3C(=S)NC[C@@H]3Cc3ccccc3)CC2)cc1OC	3	·	·	·	0	·
O=C(O)c1ccc(N2C(=O)CC(N3CCN(c4cccc(C(F)(F)F)c4)CC3)C2=O)cc1 (stereo unspecified)	-2	12	-56*	-2	2	-1
COc1ccc(NS(=O)(=O)c2ccc(Cl)c(N)c2)cc1Br	-1	16	-1	3	1	1
CC(C)Nc1nc(Cl)nc(N(C#N)CN2C(=O)c3ccccc3C2=O)n1	14*	-3	153	0	-3	3
CC(=O)C1=C(C)N(Cc2ccc(F)cc2)C(=S)NC1c1ccc(Br)cc1 (stereo unspecified)	-4	·	·	·	-3	·
CC(=O)O[C@H]1C[C@@H](n2cnc3c(Cl)ncnc32)[C@@H]2OC(C)(C)O[C@@H]21	6	·	·	·	-1	·
Nc1ccc(C(=O)OCc2nc3ccccc3s2)cc1	7	1	4	1	3	1
COc1ccc(OC)c(NC(=O)CS(=O)(=O)Cc2ccccc2)c1	-1	15	-61*	1	-2	1
COc1ccc(-c2cc(-c3ccccc3)nc3ncnn23)cc1	0	10	-7	1	-1	-1
CCn1cnc2cc(NC(=O)c3ccc(C)cc3)ccc21	7.9*	·	19	1	-2	5
C=CS(=O)(=O)N[C@@H](CSSC[C@H](NS(=O)(=O)C=C)C(=O)OC)C(=O)OC	-1	·	·	·	1	·
COc1ccc(-n2ncc3c(N(C)C4CCCCC4)ncnc32)cc1	-12	19	-85*	79*	0	-14
CC(C)(C)c1nn(-c2ccccc2)c2[nH]c(=O)c(CNc3ccc4c(c3)OCCO4)cc12	-7	57	-65*	8	1	-12
SMILES	SMARCA2 act	AI-2 QS modul	HSF1 inh	HSP90 inh	PG9 Ab binder	GAA850 FXN act
Nc1cc(S(=O)(=O)Nc2ccc(Br)cc2)ccc1Cl	-3	-76*	11	0	-1	2
CN1N=C2c3ccccc3CCC2C1c1ccc(C(F)(F)F)cc1 (stereo unspecified)	·	-1	-58*	2	·	·
CCCCN(CCCC)S(=O)(=O)c1c(C)[nH]c(=O)[nH]c1=O	-1	30	-1	-2	-1	1
NC(=O)c1c(N)sc2c1CCCC2	2	10	0	-4	1	1
COc1cccc(N(C(=O)CCl)C(C(=O)NCCc2ccccc2)c2cccs2)c1 (stereo unspecified)	-7	28	-92*	6	-1	-12
CSc1nsc(SCC(=O)NCc2ccc(C)cc2)n1	0	-9	-79*	-5	-2	-1
O=C(c1cccc([N+](=O)[O-])c1)N1CCc2ccccc21	-4	11	-68*	-3	0	1
COc1ccc2ccccc2c1C1CC(=O)N2CN(C3CCCCC3)CSC2=C1C#N (stereo unspecified)	-1	19	-54*	-3	-1	1
COC(=O)c1c(-c2ccco2)csc1NC(=O)C1CC=CCC1C(=O)O (stereo unspecified)	0	21	-7	2	9.7*	6
O=C(NC(=S)Nc1cccc(Cl)c1N1CCCCC1)c1ccc2c(c1)OCCO2	-2	-4	-58*	-1	0	-3
CCN1CCN(CCOCCOc2ccccc2)CC1	-3	·	-10	2	-1	3
CCOC(=O)/C=C/C(=O)Nc1nccs1	-2	-91*	33	4	0	0
CN(/C(=N\S(=O)(=O)c1ccccc1)C(F)(F)F)c1ccccc1	0	19	-56*	1	1	-1
COC(=O)[C@]12C[C@H](CC(=O)N3CCSCC3)C(=O)N(CCC3=CCCCC3)C1=C[C@H](C(C)(C)C)O[C@@H]2C	-3	·	·	·	0	·
c1ccc(-c2nnc(CSc3nnc(-c4cccs4)o3)o2)cc1	2	7	1	0	-1	-2
N/C(=N\OC(=O)COc1ccc(Br)cc1)c1cccnc1	0	-36	24	-5	0	2
Cc1ccc(-c2nc3cnccn3c2Nc2c(C)cccc2C)o1	-4	6	-82*	-2	1	1
CCn1c(SCC(=O)Nc2ccc(N(C)C)cc2)nnc1-c1cccc(C)c1	2	7	-76*	4	-5	1
CCOc1ccc(-n2c(COc3ccc(Cl)cc3)nnc2SCC(=O)Nc2ccc(OCc3ccccc3)cc2)cc1	2	·	·	·	·	·
COC(=O)Cc1nnn2c1CC(OC)c1ccccc1-2 (stereo unspecified)	3	·	·	·	-1	·
COc1ccc(/C=N/N(C)C2=NCCN2)c(OC)c1OC	-1	10	-86*	-2	-1	1
c1ccc(-c2cn3c(n2)SCC3)cc1	7.8*	4	-5	1	-2	1
COc1ccc2oc(=N)c(C(=O)Nc3ccc(C)cc3)cc2c1	0	9	0	-1	0	1
COc1ccc(/C=N\n2nnc3ccccc32)cc1	7	-15	-39	29*	0	-4
CCN(CC)c1ccc(/C=C(/C#N)c2nc3ccccc3[nH]2)c(OC(C)C)c1	0	18	-46	16*	-1	-4
C[C@H]1CN([C@@H](C)CO)C(=O)CCCn2cc(nn2)CO[C@@H]1CN(C)C(=O)c1ccccc1	-1	·	·	·	0	·
